# According to ChEMBL document CHEMBL2218924, “A broad activity screen in support of a chemogenomic map for kinase signalling research and drug discovery” (Biochem J, 2013):
# How the values were obtained:
# [1] = target: Tyrosine-protein kinase SYK (Homo sapiens) (UniProt P43405); conditions: at 10 µM
# [2] = target: T1, Mitogen-activated protein kinase kinase kinase 7 (Homo sapiens) (UniProt O43318); conditions: at 1 µM
# T1 sequence (whole entry): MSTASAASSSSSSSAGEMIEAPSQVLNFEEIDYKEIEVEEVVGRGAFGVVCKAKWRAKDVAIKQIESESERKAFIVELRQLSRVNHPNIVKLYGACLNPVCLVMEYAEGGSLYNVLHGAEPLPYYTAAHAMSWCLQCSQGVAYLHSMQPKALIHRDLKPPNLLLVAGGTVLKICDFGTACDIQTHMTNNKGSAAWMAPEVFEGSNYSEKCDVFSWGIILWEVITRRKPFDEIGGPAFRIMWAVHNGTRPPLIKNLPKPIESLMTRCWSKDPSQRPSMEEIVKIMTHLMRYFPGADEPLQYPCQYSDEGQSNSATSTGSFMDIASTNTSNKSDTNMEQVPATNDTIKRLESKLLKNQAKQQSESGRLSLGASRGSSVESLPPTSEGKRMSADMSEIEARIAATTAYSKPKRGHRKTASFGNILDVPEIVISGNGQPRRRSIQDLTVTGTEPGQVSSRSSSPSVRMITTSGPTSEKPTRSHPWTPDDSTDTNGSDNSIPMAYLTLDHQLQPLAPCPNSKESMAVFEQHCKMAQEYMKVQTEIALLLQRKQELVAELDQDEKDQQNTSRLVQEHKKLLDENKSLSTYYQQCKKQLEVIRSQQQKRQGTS
# [3] = target: T1, Mitogen-activated protein kinase kinase kinase 7 (Homo sapiens); conditions: at 10 µM
# [4] = target: T2, Serine/threonine-protein kinase TAO1 (Homo sapiens) (UniProt Q7L7X3); conditions: at 10 µM
# T2 sequence (whole entry): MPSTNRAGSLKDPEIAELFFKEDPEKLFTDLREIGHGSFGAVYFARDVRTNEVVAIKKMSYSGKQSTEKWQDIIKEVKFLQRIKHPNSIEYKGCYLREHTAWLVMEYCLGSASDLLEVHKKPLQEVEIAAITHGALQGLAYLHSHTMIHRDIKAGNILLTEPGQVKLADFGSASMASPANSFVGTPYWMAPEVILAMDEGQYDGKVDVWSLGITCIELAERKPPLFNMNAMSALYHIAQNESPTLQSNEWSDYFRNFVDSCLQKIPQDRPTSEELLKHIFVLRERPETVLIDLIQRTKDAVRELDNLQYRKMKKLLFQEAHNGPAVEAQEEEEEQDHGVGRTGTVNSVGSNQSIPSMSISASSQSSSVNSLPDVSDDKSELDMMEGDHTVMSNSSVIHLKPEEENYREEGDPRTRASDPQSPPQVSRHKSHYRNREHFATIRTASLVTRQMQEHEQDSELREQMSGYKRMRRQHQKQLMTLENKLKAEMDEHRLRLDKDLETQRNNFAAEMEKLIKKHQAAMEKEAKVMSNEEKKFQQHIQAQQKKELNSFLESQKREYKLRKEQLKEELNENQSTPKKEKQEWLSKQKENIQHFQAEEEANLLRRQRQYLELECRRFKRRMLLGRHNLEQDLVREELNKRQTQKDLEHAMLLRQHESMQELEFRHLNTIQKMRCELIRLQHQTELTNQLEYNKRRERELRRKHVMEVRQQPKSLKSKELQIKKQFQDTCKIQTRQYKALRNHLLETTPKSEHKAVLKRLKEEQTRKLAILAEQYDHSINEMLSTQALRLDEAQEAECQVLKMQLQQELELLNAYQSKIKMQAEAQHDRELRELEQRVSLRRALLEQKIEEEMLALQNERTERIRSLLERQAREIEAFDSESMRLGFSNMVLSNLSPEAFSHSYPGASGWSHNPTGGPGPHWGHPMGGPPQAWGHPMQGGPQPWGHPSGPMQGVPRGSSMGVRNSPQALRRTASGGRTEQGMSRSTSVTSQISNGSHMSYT
# [5] = target: T3, Serine/threonine-protein kinase TAO2 (Homo sapiens) (UniProt Q9UL54); conditions: at 10 µM
# T3 sequence (whole entry): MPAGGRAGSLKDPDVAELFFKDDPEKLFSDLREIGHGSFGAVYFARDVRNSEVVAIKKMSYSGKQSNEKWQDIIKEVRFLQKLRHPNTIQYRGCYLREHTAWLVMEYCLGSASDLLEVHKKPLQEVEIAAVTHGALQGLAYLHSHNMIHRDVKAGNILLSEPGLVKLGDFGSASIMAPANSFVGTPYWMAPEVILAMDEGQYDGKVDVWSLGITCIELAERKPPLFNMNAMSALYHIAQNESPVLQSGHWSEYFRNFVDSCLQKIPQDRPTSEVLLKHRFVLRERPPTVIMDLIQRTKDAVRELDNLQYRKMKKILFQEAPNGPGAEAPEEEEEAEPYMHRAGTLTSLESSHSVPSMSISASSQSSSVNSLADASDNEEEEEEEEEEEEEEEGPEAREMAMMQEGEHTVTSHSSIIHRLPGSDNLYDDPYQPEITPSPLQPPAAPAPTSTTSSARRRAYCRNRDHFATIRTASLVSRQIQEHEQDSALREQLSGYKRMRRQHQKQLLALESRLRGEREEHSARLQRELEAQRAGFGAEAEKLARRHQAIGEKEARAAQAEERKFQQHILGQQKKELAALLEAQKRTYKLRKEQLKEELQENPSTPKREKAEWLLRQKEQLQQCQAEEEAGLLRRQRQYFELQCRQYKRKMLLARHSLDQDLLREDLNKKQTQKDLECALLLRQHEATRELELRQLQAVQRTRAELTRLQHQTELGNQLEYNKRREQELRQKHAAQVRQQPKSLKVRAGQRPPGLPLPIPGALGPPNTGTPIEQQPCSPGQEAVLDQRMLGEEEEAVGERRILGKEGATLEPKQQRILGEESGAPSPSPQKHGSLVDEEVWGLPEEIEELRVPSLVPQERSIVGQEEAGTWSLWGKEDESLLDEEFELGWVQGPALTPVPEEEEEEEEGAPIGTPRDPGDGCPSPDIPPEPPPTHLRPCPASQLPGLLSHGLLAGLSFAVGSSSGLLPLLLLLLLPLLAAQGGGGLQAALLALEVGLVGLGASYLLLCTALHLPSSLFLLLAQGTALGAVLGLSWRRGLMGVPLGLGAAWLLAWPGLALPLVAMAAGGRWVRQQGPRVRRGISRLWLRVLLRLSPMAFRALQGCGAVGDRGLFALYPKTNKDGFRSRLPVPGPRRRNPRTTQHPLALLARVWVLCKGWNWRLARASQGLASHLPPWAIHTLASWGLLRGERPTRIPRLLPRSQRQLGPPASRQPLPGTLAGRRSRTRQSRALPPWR
# [6] = target: T4, Serine/threonine-protein kinase TAO3 (Homo sapiens) (UniProt Q9H2K8); conditions: at 10 µM
# T4 sequence (whole entry): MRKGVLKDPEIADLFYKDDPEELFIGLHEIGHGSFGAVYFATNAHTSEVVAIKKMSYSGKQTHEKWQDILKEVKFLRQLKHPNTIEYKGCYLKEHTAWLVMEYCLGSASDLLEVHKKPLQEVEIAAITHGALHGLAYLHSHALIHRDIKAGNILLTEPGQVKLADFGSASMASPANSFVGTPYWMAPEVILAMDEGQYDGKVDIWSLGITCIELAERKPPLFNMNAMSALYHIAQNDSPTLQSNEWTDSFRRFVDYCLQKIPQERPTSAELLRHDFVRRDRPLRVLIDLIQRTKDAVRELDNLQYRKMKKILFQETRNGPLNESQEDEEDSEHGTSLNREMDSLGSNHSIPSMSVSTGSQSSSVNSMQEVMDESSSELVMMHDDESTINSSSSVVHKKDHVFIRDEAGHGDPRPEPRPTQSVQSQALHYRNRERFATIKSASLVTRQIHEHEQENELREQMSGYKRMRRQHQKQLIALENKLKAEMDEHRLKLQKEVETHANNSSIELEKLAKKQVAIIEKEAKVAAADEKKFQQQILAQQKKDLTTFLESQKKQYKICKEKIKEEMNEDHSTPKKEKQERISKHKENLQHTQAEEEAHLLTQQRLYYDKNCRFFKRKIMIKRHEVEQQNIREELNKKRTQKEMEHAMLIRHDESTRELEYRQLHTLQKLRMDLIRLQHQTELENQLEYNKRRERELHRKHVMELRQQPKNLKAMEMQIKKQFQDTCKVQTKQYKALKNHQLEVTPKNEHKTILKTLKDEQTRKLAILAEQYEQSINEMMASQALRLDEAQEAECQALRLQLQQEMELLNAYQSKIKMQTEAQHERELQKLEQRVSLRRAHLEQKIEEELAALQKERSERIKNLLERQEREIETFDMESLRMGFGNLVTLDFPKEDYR
# [7] = target: T5, Serine/threonine-protein kinase TBK1 (Homo sapiens) (UniProt Q9UHD2); conditions: at 1 µM
# T5 sequence (whole entry): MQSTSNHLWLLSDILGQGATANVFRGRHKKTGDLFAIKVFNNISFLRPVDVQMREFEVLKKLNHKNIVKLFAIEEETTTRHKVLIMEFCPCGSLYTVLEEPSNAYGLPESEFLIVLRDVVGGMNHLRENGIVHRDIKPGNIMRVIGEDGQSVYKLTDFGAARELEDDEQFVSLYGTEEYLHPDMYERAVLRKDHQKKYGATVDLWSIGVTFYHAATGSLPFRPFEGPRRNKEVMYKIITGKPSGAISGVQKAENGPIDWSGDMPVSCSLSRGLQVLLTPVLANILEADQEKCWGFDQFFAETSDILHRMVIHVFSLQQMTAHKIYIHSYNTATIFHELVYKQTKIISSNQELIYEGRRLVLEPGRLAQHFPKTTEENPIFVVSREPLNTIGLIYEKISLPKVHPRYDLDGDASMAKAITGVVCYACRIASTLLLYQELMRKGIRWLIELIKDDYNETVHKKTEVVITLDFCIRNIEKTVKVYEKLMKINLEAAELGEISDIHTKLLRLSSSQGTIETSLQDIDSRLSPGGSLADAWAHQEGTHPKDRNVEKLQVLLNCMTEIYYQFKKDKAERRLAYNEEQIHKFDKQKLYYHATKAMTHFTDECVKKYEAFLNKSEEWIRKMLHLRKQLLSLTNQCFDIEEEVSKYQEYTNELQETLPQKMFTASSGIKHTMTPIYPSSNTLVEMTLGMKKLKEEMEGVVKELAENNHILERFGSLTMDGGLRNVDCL
# [8] = target: T5, Serine/threonine-protein kinase TBK1 (Homo sapiens); conditions: at 10 µM
compound,measurement,setting,value
O=C1Nc2ccccc2/C1=C1/Nc2ccccc2/C1=N\OCCC(O)CO (stereo not drawn),residual activity,[1],42%
same,residual activity,[2],36%
same,residual activity,[3],38%
same,residual activity,[4],45%
same,residual activity,[5],70%
same,residual activity,[6],71%
same,residual activity,[7],9%
same,residual activity,[8],1%
